Data reported in PubChem BioAssay (NCATS).
Results filed as inconclusive are left out. Unmarked numbers belong to inactive results. Activity calls are given as the source filed them. The call rests on the fitted dose curve; in most records, active means well fitted inhibition curve with a large enough effect; inconclusive means small, poorly fitted or top-dose-only effect; inactive means flat fitted curve, though single readings scatter.
On the % scale 0 is the no-effect control and ±100 the full control effect; potency means the concentration at half of the fitted maximal effect.

These compounds were tested on KB-3-1 (assay: Cytotoxic Profiling of Annotated Libraries Using Quantitative High-Throughput Screening (AID 1296008; further: nearly all actives have a fitted effect of over 60% in size)). Details: Five cell lines viability, CellTiter-Glo ATP luminescence, 48-72 h; max response: active compounds read low.
Text: Cell-based phenotypic screening is a commonly used approach to discover biological pathways, novel drug targets, chemical probes and high-quality hit-to-lead molecules. Many hits identified from high-throughput screening campaign are ruled out through a series of follow-up potency, selectivity/specificity, and cytotoxicity assays. Prioritization of molecules with little or no cytotoxicity for a more in-depth downstream evaluation influence the future direction of projects, so cytotoxicity profiling of the screening libraries at early stage is essential for increasing the likelihood of candidate success. […] For the annotated library, we also examined the primary targets and mechanistic pathways regularly associated with cell death. To our knowledge, this is the first study to use high-throughput screening to profile large libraries for cytotoxicity assessment in both normal and cancer cell lines. In summary, the results generated here constitutes a valuable resource for the scientific community and provides insight on identifying cytotoxic compounds with particular mechanisms of action, and prioritizing compounds with suitable cytotoxicity profile for further evaluation.
A pintool (Kalypsys) was used to transfer 23 nL of compound solution to the 1536-well assay plates. After 48 or 72 hr incubation at 37 degree Celsius, 5% CO2 and 95% humidity, 2.5 uL of CellTiter-Glo (Promega) was dispensed into each well using a dispenser (Aspect Automation, St. Paul, MN) with solenoid valves (Lee Valves, Westbrook CT). Plates were left at room temperature for 10 min before imaging the ATP-coupled luminescence using a ViewLux microplate imager (PerkinElmer, Waltham, MA).
Work on COc1ccc(-c2cnc3c(-c4cccc5ncccc45)cnn3c2)cc1 yielded a max response of -5.9%. C[C@H]1C[C@H]2[C@@H]3CCC4=CC(=O)C=C[C@]4(C)[C@@]3(F)[C@@H](O)C[C@]2(C)[C@@]1(O)C(=O)CCl showed a max response of -8.19%. With COc1cccc(CN(C(=O)CC(C)(C)C)[C@H]2C[C@H](C(=O)N3CCNCC3)N(Cc3ccc4c(c3)OCO4)C2)c1 the outcome was “inactive”. In the case of CC1(C)CC[C@]2(C(=O)O[C@@H]3O[C@H](CO)[C@@H](O)[C@H](O)[C@H]3O)CC[C@]3(C)C(=CCC4[C@@]5(C)CC[C@H](O[C@@H]6O[C@H](C(=O)O)[C@H](O)[C@H](O)[C@H]6O)C(C)(C)C5CC[C@]43C)[C@@H]2C1 (stereo not given in full), the outcome is reported as “inactive”. Compound CCOC(=O)[C@H](CCc1ccccc1)N[C@@H](C)C(=O)N1CC2(C[C@H]1C(=O)O)SCCS2 has a max response of -20.5%. For C=C[C@]1(C)C[C@H](O)[C@H]2C(=C)C(=O)O[C@@H]2[C@H]1C(=C)CO, the outcome was “inactive”. O=C1COC2(CCN(S(=O)(=O)c3ccc(-c4ccc5cccnc5c4)cc3)CC2)CN1C1CC1 showed a max response of 7.72%. NC(=O)c1ccccc1Nc1ccnc(Nc2cccc(O)c2)n1 was tested, and the Potency was 8.2 µM (active). In the case of COc1cc(/C=N\NC(=O)c2ccc3c(c2)OCO3)ccc1OCc1ccccc1, the max response is reported as -9.36%. For COc1ccc(NC(=O)c2ccc(-c3ccc(-c4nnc(C)o4)cc3C)cc2)cc1N1CCN(C)CC1, the max response was 2.03%. CC(C)(C)NC(=O)[C@H]1CC[C@H]2[C@@H]3CC=C4C=C(C(=O)O)CC[C@]4(C)[C@H]3CC[C@]12C was tested, and the max response was -6.72%. For Cc1cn2cc(C(=O)N(C)CCO)cc(NC3CCOc4cccc(C)c43)c2n1 (stereo not given), the outcome was “inactive”. CCCCCCCCCCCCCCCC(=O)OC[C@H](O)[C@H]1OC(=O)C(O)=C1O was tested, and the max response was -14.1%. For O=C(C1CCCCC1)N(CCN1CCN(c2ccccc2O)CC1)c1ccccn1, the max response was -15.9%. With COc1cc2c(cc1O)C1(Cc3ccc4c(c3C1O)OCO4)[N+](C)([O-])CC2 (stereo not given) the outcome was “inactive”. For COc1cc2nc(N3CCN(C(=O)COc4c(OC)cccc4C(C)C)CC3)nc(N)c2cc1OC, the max response was 8.96%. With C[C@@H]1O[C@@H](O[C@H]2[C@@H]3C=CO[C@@H](O[C@@H]4O[C@H](CO)[C@@H](O)[C@H](O)[C@H]4O)[C@@H]3[C@@]3(CO)O[C@@H]23)[C@H](O)[C@H](OC(=O)/C=C/c2ccccc2)[C@H]1O the outcome was “inactive”. CN(C(=O)CO)c1c(I)c(C(=O)NCC(O)CO)c(I)c(C(=O)NCC(O)CO)c1I (stereo not given) gave a max response of 5.16%. In the case of C[C@@H]1C[C@H]2C3C[C@H](F)C4=CC(=O)C=CC4(C)[C@@]3(F)[C@@H](O)CC2(C)[C@@]1(O)C(=O)COC(=O)C(C)(C)C (stereo not given in full), the max response is reported as 27.2%. CC(C)C[C@@H](N)C(=O)N[C@H]1C(=O)N[C@@H](CC(N)=O)C(=O)N[C@H]2C(=O)N[C@H]3C(=O)N[C@H](C(=O)N[C@H](C(=O)O)c4cc(O)cc(O)c4-c4cc3ccc4O)[C@H](O)c3ccc(c(Cl)c3)Oc3cc2cc(c3O[C@@H]2O[C@H](CO)[C@@H](O)[C@H](O)[C@H]2O[C@H]2C[C@](C)(N)[C@H](O)[C@H](C)O2)Oc2ccc(cc2Cl)[C@H]1O was tested, and the outcome was “inactive”. For O=C(O)CSc1cc(NS(=O)(=O)c2ccc(Br)cc2)c2ccccc2c1O, the Potency was 18.4 µM (active). In the case of CO[C@@H]1[C@@H](O[C@@H]2O[C@H](C)[C@@H](O[C@H]3C[C@@](C)(O)[C@@H](OC(=O)CC(C)C)[C@H](C)O3)[C@H](N(C)C)[C@H]2O)[C@@H](CC=O)C[C@@H](C)[C@@H](O)/C=C/C=C/C[C@@H](C)OC(=O)C[C@H]1O, the max response is reported as -0.235%. With CCN(CC)C(=O)C(c1ccccc1)N1CCN(c2ccc(NC(=O)c3ccccc3-c3cccnc3)cc2F)CC1 (stereo not given) the outcome was “inactive”. For C/C(=C/CO)CCC1C(C)CCC2C(C)(C)CCCC12C (stereo not given), the max response was 6.99%. C=C1C(=O)OC[C@@H]1C/C=C(\C)CC1CC(C)C(=O)O1 (stereo not given in full) was tested, and the outcome was “inactive”. Compound C=C1C(=O)OC2CC(C)C(CCC(C)=O)=CCC12 (stereo not given) has a max response of -13.7%. In the case of C=C1C(=O)O[C@@H]2/C=C(/C)[C@@H](OC(C)=O)C/C=C(\C)C[C@@H](OC(=O)/C(=C/CO)CO)[C@@H]12, the outcome is reported as “inactive”. With COCCCNC(=O)c1ccc(Cn2c(=O)c3ccccc3n(Cc3ccc(C(C)C)cc3)c2=O)cc1 the outcome was “inactive”. With COc1c2c(nc3occc13)C(CC=C(C)C)(OC)C(O)CC2 (stereo not given) the max response was -4.13%. In the case of CC(=O)O[C@H]1CC[C@]2(C)[C@H]3CC[C@]4(C)Oc5oc(C)cc(=O)c5C[C@H]4[C@]3(C)CC[C@H]2C1(C)C, the outcome is reported as “inactive”. COc1ccc([C@H]2Cc3cccc(O)c3C(=O)O2)cc1OC showed a max response of 2.52%. For O=C(Cc1c(F)cccc1F)Nc1cc(OCc2ccc(Cl)cc2)ccn1, the outcome was “inactive”. CC1(C)CC[C@]2(C(=O)O)CC[C@]3(C)C(=CCC4[C@@]5(C)C[C@@H](O)[C@H](O)C(CO)(CO)C5CC[C@]43C)C2[C@@H]1O (stereo not given in full) was tested, and the Potency was 10 µM (active). CCC(C)(OC(C)=O)C(=O)O[C@H]1[C@H](OC(C)=O)[C@]2(CO)[C@H](O)[C@H](O)[C@]3(C)C(=CCC4[C@@]5(C)CC[C@H](O[C@@H]6O[C@H](C(=O)O)[C@@H](O)[C@H](O[C@@H]7OC[C@H](O)[C@H](O[C@@H]8OC[C@H](O)[C@H](O)[C@H]8O)[C@H]7O)[C@H]6O[C@@H]6O[C@H](CO)[C@@H](O)[C@H](O)[C@H]6O)C(C)(C)C5CC[C@]43C)[C@@H]2CC1(C)C (stereo not given in full) gave a max response of -16.4%. CCC(C)(C)OC(=O)N[C@@H](Cc1c[nH]c2ccccc12)C(=O)N[C@@H](CCSC)C(=O)N[C@@H](CC(=O)O)C(=O)N[C@@H](Cc1ccccc1)C(N)=O showed a max response of 0.713%. For CC#C[C@@H](CC(=O)O)c1ccc(OCc2cccc(-c3ccc(C(F)(F)F)cc3)c2)cc1, the max response was -14.7%. CC(=O)OC1CC2(C)C(CCC(C)C23Cc2c(O)cc(CO)c(C=O)c2O3)C(C)(C)C1O (stereo not given) was tested, and the max response was 1.75%. Compound Cc1cccc(C#Cc2cc(F)cc(C#N)c2)n1 has a max response of 2.45%. In the case of CC[C@H](C(=O)Nc1ccccc1N1CCCC1)c1ccccc1, the max response is reported as -2.95%. For C=C1C(=C/C=C2\CCC[C@]3(C)[C@@H]([C@H](C)CCCC(C)(C)O)CC[C@@H]23)C[C@@H](O)C[C@@H]1O, the max response was 4.02%.
